# From PubChem BioAssay (NCI)
# Compounds without any hit were thinned out: in the full panel of roughly 79,000, 15% have a hit. A number with no mark means an inactive call. The source made the active and inactive calls. Rule as the data show it: active = growth inhibition above about 70%; inactive = the rest.
# What was measured:
# [1] = NCI Yeast Anticancer Drug Screen. Data for the rad52 strain (AID 147);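 also: 0% = growth of vehicle-treated control cultures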; conditions: S. cerevisiae rad52 mutant growth inhibition, stronger effect = higher value
# Procedure, shortened: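 Here a repair-compromised yeast strain receives each compound; its growth is then quantified and normalised to vehicle-only controls.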
# [2] = NCI Yeast Anticancer Drug Screen. Data for the wt1 strain (AID 149);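 also: 0% = growth of vehicle-treated wt1 cultures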; conditions: S. cerevisiae wt1 strain (SPY 50644) growth inhibition, stronger effect = higher value
# Procedure, shortened: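 Yeast wt1 strain exposed to compounds; growth inhibition measured relative to vehicle-treated controls.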
# [3] = NCI Yeast Anticancer Drug Screen. Data for the rad50EPP+ strain (AID 151);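 also: 0% = growth of vehicle-treated control cultures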; conditions: S. cerevisiae rad50 mutant strain, stronger effect = higher value
# Procedure, shortened: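 Read-out is yeast growth inhibition relative to vehicle; cells used were the rad50EPP+ strain.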
# [4] = NCI Yeast Anticancer Drug Screen. Data for the mgt1 strain (AID 153); conditions: S. cerevisiae mgt1 mutant growth inhibition, stronger effect = higher value
# Procedure, shortened: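 Measured: inhibition of mgt1 yeast growth by compound, normalized to vehicle-treated cultures.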
# [5] = NCI Yeast Anticancer Drug Screen. Data for the rad50 strain (AID 155);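 also: 0% = growth of vehicle-only cultures of the same strain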; conditions: S. cerevisiae rad50 strain growth inhibition, stronger effect = higher value
# Procedure, shortened: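 Yeast carrying a defined DNA repair defect were exposed to test compounds, and growth was compared with vehicle-treated controls to give percent inhibition.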
# [6] = NCI Yeast Anticancer Drug Screen. Data for the mec2-1 strain (AID 157); conditions: S. cerevisiae mec2-1 strain, stronger effect = higher value
# Procedure, shortened: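 Using mec2-1 yeast: add compound, measure growth, express inhibition versus vehicle-treated cultures.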
# [7] = NCI Yeast Anticancer Drug Screen. Data for the rad14 strain (AID 159);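 also: 0% = growth of vehicle-treated control cultures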; conditions: S. cerevisiae rad14 strain growth inhibition, stronger effect = higher value
# Procedure, shortened: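 Yeast cells carrying a defined DNA-repair defect were exposed to compounds, and growth inhibition was calculated relative to vehicle-treated control cultures.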
# [8] = NCI Yeast Anticancer Drug Screen. Data for the sgs1 mgt1 strain (AID 161);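 also: 0% = growth of cultures given vehicle only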; conditions: S. cerevisiae sgs1 mgt1 strain, stronger effect = higher value
# Procedure, shortened: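 Percent growth inhibition was derived by comparing compound-exposed mutant yeast with vehicle-exposed cultures. The strain carries alterations in DNA damage repair.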
# [9] = NCI Yeast Anticancer Drug Screen. Data for the CLN2oe strain (AID 163);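 also: 0% = growth of vehicle-only control cultures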; conditions: S. cerevisiae CLN2oe strain, stronger effect = higher value
# Procedure, shortened: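 Whole-cell yeast growth assay. A strain engineered for altered cell-cycle control received compound, and inhibition relative to vehicle-treated cultures was recorded.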
# [10] = NCI Yeast Anticancer Drug Screen. Data for the cln2 rad14 strain (AID 165);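 also: 0% = growth equal to vehicle treated cultures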; conditions: S. cerevisiae cln2 rad14 strain, stronger effect = higher value
# Procedure, shortened: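 Yeast strain cln2 rad14, bearing defects in cell cycle control and DNA repair, serves as the test system; values reflect growth inhibition compared with vehicle.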
# [11] = NCI Yeast Anticancer Drug Screen. Data for the bub3 strain (AID 167); conditions: S. cerevisiae bub3 mutant strain, stronger effect = higher value
# Procedure, shortened: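 Compounds were applied to a genetically altered yeast strain carrying a cell-cycle control defect. Growth inhibition was scored against vehicle-treated controls.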
# [12] = NCI Yeast Anticancer Drug Screen. Data for the wt2 strain (AID 169);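 also: 0% = growth of vehicle-treated yeast cultures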; conditions: S. cerevisiae wt2 strain growth inhibition, stronger effect = higher value
# Procedure, shortened: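 Treated yeast vs. vehicle-treated yeast: growth inhibition determined.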
# [13] = NCI Yeast Anticancer Drug Screen. Data for the mlh1 strain (AID 171);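 also: 0% = growth of vehicle-treated control cultures of the same strain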; conditions: S. cerevisiae mlh1 strain growth inhibition, stronger effect = higher value
# Procedure, shortened: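 A yeast strain with a defined genetic lesion serves as the test organism. Cultures receive compound or vehicle, and growth is measured.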
# [14] = NCI Yeast Anticancer Drug Screen. Data for the sgs1 strain (AID 173);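 also: 0% = growth of vehicle-only control cultures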; conditions: S. cerevisiae sgs1 mutant, stronger effect = higher value
# Procedure, shortened: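 A genetically defined yeast mutant is incubated with the test compound, and its growth is compared to that of the same strain given vehicle.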
# [15] = NCI Yeast Anticancer Drug Screen. Data for the mlh1 rad18 strain (AID 175); conditions: S. cerevisiae mlh1 rad18 strain growth inhibition, stronger effect = higher value
# Procedure, shortened: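 Steps: expose repair-defective yeast to compound; measure growth; express inhibition against vehicle-treated controls.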
# [16] = NCI Yeast Anticancer Drug Screen. Data for the rad18 strain (AID 177); conditions: S. cerevisiae rad18 mutant growth inhibition, stronger effect = higher value
# Procedure, shortened: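 Measured value is growth inhibition of a yeast strain bearing a DNA repair alteration, referenced to vehicle-treated cells.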
# [17] = at 5.0 µM (retest, dose inferred, filed as 0.5)
# [18] = at 50.0 µM (retest, dose inferred, filed as 5.0)
smiles,measurement,setting,value
CCOC(=O)CC1(C)/C(=N\Nc2ccc([N+](=O)[O-])cc2[N+](=O)[O-])CCC2C1CCC1(C)C(C(C)CCCC(C)C)CCC21 (stereo not drawn),growth inhibition,[1]; at 1.2 µM,0%
same,growth inhibition,[1]; at 3.7 µM,0%
same,growth inhibition,[1]; at 11.0 µM,0%
same,growth inhibition,[1]; at 33.0 µM,1%
same,growth inhibition,[1]; at 100.0 µM,-2%
same,growth inhibition,[2]; at 1.2 µM,0%
same,growth inhibition,[2]; at 3.7 µM,-1%
same,growth inhibition,[2]; at 11.0 µM,-1%
same,growth inhibition,[2]; at 33.0 µM,-1%
same,growth inhibition,[2]; at 100.0 µM,-3%
same,growth inhibition,[3]; at 1.2 µM,-2%
same,growth inhibition,[3]; at 3.7 µM,-1%
same,growth inhibition,[3]; at 11.0 µM,-2%
same,growth inhibition,[3]; at 33.0 µM,-2%
same,growth inhibition,[3]; at 100.0 µM,1%
same,growth inhibition,[4]; at 1.2 µM,-1%
same,growth inhibition,[4]; at 3.7 µM,-3%
same,growth inhibition,[4]; at 11.0 µM,-2%
same,growth inhibition,[4]; at 33.0 µM,-1%
same,growth inhibition,[4]; at 100.0 µM,-5%
same,growth inhibition,[5]; at 1.2 µM,1%
same,growth inhibition,[5]; at 3.7 µM,2%
same,growth inhibition,[5]; [17],92% (active)
same,growth inhibition,[5]; at 11.0 µM,3%
same,growth inhibition,[5]; at 33.0 µM,0%
same,growth inhibition,[5]; [18],90% (active)
same,growth inhibition,[5]; at 50.0 µM,-50.5%
same,growth inhibition,[5]; at 100.0 µM,-1%
same,growth inhibition,[6]; at 1.2 µM,-4%
same,growth inhibition,[6]; at 3.7 µM,-4%
same,growth inhibition,[6]; [17],10%
same,growth inhibition,[6]; at 11.0 µM,-5%
same,growth inhibition,[6]; at 33.0 µM,-1%
same,growth inhibition,[6]; [18],10%
same,growth inhibition,[6]; at 50.0 µM,-6.8%
same,growth inhibition,[6]; at 100.0 µM,-5%
same,growth inhibition,[7]; at 1.2 µM,0%
same,growth inhibition,[7]; at 3.7 µM,-2%
same,growth inhibition,[7]; at 11.0 µM,-4%
same,growth inhibition,[7]; at 33.0 µM,-3%
same,growth inhibition,[7]; at 100.0 µM,-3%
same,growth inhibition,[8]; [17],6%
same,growth inhibition,[8]; [18],4%
same,growth inhibition,[8]; at 50.0 µM,-26.4%
same,growth inhibition,[9]; at 1.2 µM,-2%
same,growth inhibition,[9]; at 3.7 µM,-4%
same,growth inhibition,[9]; at 11.0 µM,6%
same,growth inhibition,[9]; at 33.0 µM,-2%
same,growth inhibition,[9]; at 100.0 µM,-5%
same,growth inhibition,[10]; [17],7%
same,growth inhibition,[10]; [18],-3%
same,growth inhibition,[10]; at 50.0 µM,-21.4%
same,growth inhibition,[11]; at 1.2 µM,-1%
same,growth inhibition,[11]; at 3.7 µM,-3%
same,growth inhibition,[11]; [17],-10%
same,growth inhibition,[11]; at 11.0 µM,-5%
same,growth inhibition,[11]; at 33.0 µM,-3%
same,growth inhibition,[11]; [18],-11%
same,growth inhibition,[11]; at 50.0 µM,-1.1%
same,growth inhibition,[11]; at 100.0 µM,-5%
same,growth inhibition,[12]; at 1.2 µM,0%
same,growth inhibition,[12]; at 3.7 µM,1%
same,growth inhibition,[12]; at 11.0 µM,0%
same,growth inhibition,[12]; at 33.0 µM,-1%
same,growth inhibition,[12]; at 100.0 µM,-1%
same,growth inhibition,[13]; at 1.2 µM,-1%
same,growth inhibition,[13]; at 3.7 µM,-3%
same,growth inhibition,[13]; at 11.0 µM,-2%
same,growth inhibition,[13]; at 33.0 µM,-3%
same,growth inhibition,[13]; at 100.0 µM,-3%
same,growth inhibition,[14]; at 1.2 µM,-1%
same,growth inhibition,[14]; at 3.7 µM,-3%
same,growth inhibition,[14]; at 11.0 µM,-2%
same,growth inhibition,[14]; at 33.0 µM,-1%
same,growth inhibition,[14]; at 100.0 µM,-2%
same,growth inhibition,[15]; [17],4%
same,growth inhibition,[15]; [18],2%
same,growth inhibition,[15]; at 50.0 µM,0.05%
same,growth inhibition,[16]; at 1.2 µM,-2%
same,growth inhibition,[16]; at 3.7 µM,-5%
same,growth inhibition,[16]; at 11.0 µM,-3%
same,growth inhibition,[16]; at 33.0 µM,-5%
same,growth inhibition,[16]; at 100.0 µM,-4%
COc1cc(NCCCCNCC(C)(C)C)c2ncccc2c1,growth inhibition,[1]; at 1.2 µM,-3%
same,growth inhibition,[1]; at 3.7 µM,1%
same,growth inhibition,[1]; at 11.0 µM,8%
same,growth inhibition,[1]; at 33.0 µM,14%
same,growth inhibition,[1]; at 100.0 µM,26%
same,growth inhibition,[2]; at 1.2 µM,-2%
same,growth inhibition,[2]; at 3.7 µM,1%
same,growth inhibition,[2]; at 11.0 µM,4%
same,growth inhibition,[2]; at 33.0 µM,0%
same,growth inhibition,[2]; at 100.0 µM,1%
same,growth inhibition,[3]; at 1.2 µM,-8%
same,growth inhibition,[3]; at 3.7 µM,-12%
same,growth inhibition,[3]; at 11.0 µM,-16%
same,growth inhibition,[3]; at 33.0 µM,-19%
same,growth inhibition,[3]; at 100.0 µM,-17%
same,growth inhibition,[4]; at 1.2 µM,0%
same,growth inhibition,[4]; at 3.7 µM,3%
same,growth inhibition,[4]; at 11.0 µM,6%
same,growth inhibition,[4]; at 33.0 µM,14%
same,growth inhibition,[4]; at 100.0 µM,2%
same,growth inhibition,[5]; at 1.2 µM,-5%
same,growth inhibition,[5]; at 3.7 µM,1%
same,growth inhibition,[5]; [17],11%
same,growth inhibition,[5]; at 11.0 µM,6%
same,growth inhibition,[5]; at 33.0 µM,10%
same,growth inhibition,[5]; [18],25%
same,growth inhibition,[5]; at 50.0 µM,59.9%
same,growth inhibition,[5]; at 100.0 µM,35%
same,growth inhibition,[6]; at 1.2 µM,-3%
same,growth inhibition,[6]; at 3.7 µM,-4%
same,growth inhibition,[6]; [17],-3%
same,growth inhibition,[6]; at 11.0 µM,0%
same,growth inhibition,[6]; at 33.0 µM,2%
same,growth inhibition,[6]; [18],16%
same,growth inhibition,[6]; at 50.0 µM,18%
same,growth inhibition,[6]; at 100.0 µM,13%
same,growth inhibition,[7]; at 1.2 µM,-1%
same,growth inhibition,[7]; at 3.7 µM,8%
same,growth inhibition,[7]; at 11.0 µM,29%
same,growth inhibition,[7]; at 33.0 µM,32%
same,growth inhibition,[7]; at 100.0 µM,28%
same,growth inhibition,[8]; [17],1%
same,growth inhibition,[8]; [18],28%
same,growth inhibition,[8]; at 50.0 µM,51.8%
same,growth inhibition,[9]; at 1.2 µM,0%
same,growth inhibition,[9]; at 3.7 µM,2%
same,growth inhibition,[9]; at 11.0 µM,12%
same,growth inhibition,[9]; at 33.0 µM,25%
same,growth inhibition,[9]; at 100.0 µM,39%
same,growth inhibition,[10]; [17],5%
same,growth inhibition,[10]; [18],33%
same,growth inhibition,[10]; at 50.0 µM,51.6%
same,growth inhibition,[11]; at 1.2 µM,-2%
same,growth inhibition,[11]; at 3.7 µM,-2%
same,growth inhibition,[11]; [17],3%
same,growth inhibition,[11]; at 11.0 µM,0%
same,growth inhibition,[11]; at 33.0 µM,19%
same,growth inhibition,[11]; [18],20%
same,growth inhibition,[11]; at 50.0 µM,70.9% (active)
same,growth inhibition,[11]; at 100.0 µM,37%
